Source: PubChem BioAssay (EPA / NIEHS)
The source made the active and inactive calls. Rule for the calls: active = hit-call score of the fitted dose curve at least 0.9, where 1 is the maximum; inactive = score below 0.9.

What was measured:
[1] = ATG_CRE_CIS: Attagene CIS-FACTORIAL HepG2 Assay for human cAMP Responsive Element (CRE) binding protein 3 (AID 2282926); conditions: HepG2 CRE cis-reporter, Attagene multiplexed mRNA; actives raise or lower the signal
Outline: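 Transfected HepG2 were treated for 24 hours, then RNA was extracted and reporter cDNA amplified with sequence-specific primers. Labelled fragments were separated by capillary electrophoresis, and the CRE signal was fitted bidirectionally with DMSO as baseline.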

[2] = molecular target: CCAAT/enhancer-binding protein beta (Homo sapiens) (UniProt P17676); assay: ATG_C_EBP_CIS: Attagene CIS-FACTORIAL HepG2 Assay for human CCAAT/Enhancer Binding Protein (C/EBP) beta (AID 2282927); conditions: HepG2 Attagene cis-factorial transcription factor reporter; actives raise or lower the signal
Outline: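 Changes in reporter mRNA, rather than exogenous chimeric receptor activity, reflect native C/EBP signalling in transfected HepG2 cells dosed for 24 h; transcripts are detected by RT-PCR and capillary electrophoresis.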

[3] = ATG_CMV_CIS: Attagene CIS-FACTORIAL HepG2 Assay for human CMV (Internal Marker) (AID 2282928); conditions: HepG2 CMV promoter reporter, transcription factor profiling; actives raise or lower the signal;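 note: endpoint acts as a background internal control marker rather than a target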
Outline: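 HepG2 cells transiently transfected with multiple cis-regulated reporter units; 24 h compound exposure. Reporter mRNA quantified by RT-PCR, 6-FAM primer-extension labeling, HpaI digestion and capillary electrophoresis; bidirectional fitting against DMSO baseline.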

[4] = ATG_DR4_LXR_CIS: Attagene CIS-FACTORIAL HepG2 Assay for human Liver X Receptor (LXR), DR4 submotif (AID 2282929); conditions: HepG2 Attagene DR4 cis-reporter, mRNA transcription; actives raise or lower the signal
Outline: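 HepG2 cells transiently transfected with cis-promoter-driven multiplexed reporter units (DR4 element) were dosed for 24 h. Reporter mRNA was quantified by RT-PCR, fluorescent primer extension, HpaI digestion and capillary electrophoresis; bidirectional fitting versus DMSO baseline.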

[5] = molecular target: Aryl hydrocarbon receptor (Homo sapiens) (UniProt P35869); assay: ATG_Ahr_CIS: Attagene CIS-FACTORIAL HepG2 Assay for human Aryl Hydrocarbon Receptor (Ahr) (AID 2282930); conditions: HepG2 AhR cis-factorial reporter transcription; actives raise or lower the signal
Outline: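 HepG2, transient MRTU (cis) transfection, 24 h exposure. RNA → cDNA → PCR → 6-FAM primer extension → HpaI 2 h 37 C → CE. Fit: bidirectional, DMSO baseline.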

[6] = ATG_AP_1_CIS: Attagene CIS-FACTORIAL HepG2 Assay for human Activator Protein 1 (AP-1) (AID 2282931); conditions: HepG2 Attagene cis-factorial AP-1 reporter mRNA; actives raise or lower the signal
Outline: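 HepG2 cells transiently transfected with cis-element-driven multiplex reporter units; 24 h compound exposure. Reporter mRNA quantified by RT-PCR, FAM-labelled fragments resolved by capillary electrophoresis; bidirectional fit versus DMSO baseline.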

[7] = ATG_BRE_CIS: Attagene CIS-FACTORIAL HepG2 Assay for human Bone Morphogenetic Protein (BMP) Response Element (BRE) (AID 2282933); conditions: HepG2 BMP response element reporter, Attagene transcription factor profiling; actives raise or lower the signal
Outline: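 HepG2 cells transiently transfected with CIS reporter units (endogenous TF activity, BMP response element), dosed 24 h. Reporter mRNA quantified by RT-PCR, fluorescent labelling and capillary electrophoresis; bidirectional fit vs DMSO baseline.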

[8] = molecular target: Retinoic acid receptor alpha (Homo sapiens) (UniProt P10276); assay: ATG_DR5_RAR_CIS: Attagene CIS-FACTORIAL HepG2 Assay for human Retinoic Acid Receptor Alpha (RARE), DR5 submotif (AID 2282934); conditions: HepG2 Attagene cis-factorial RARE DR5 reporter, mRNA; actives raise or lower the signal;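 for AC50: reporter responds to endogenous RAR alpha beta and gamma in HepG2 not RARA alone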
Outline: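 HepG2, transient cis-reporter transfection, 24 h exposure. mRNA readout: RT-PCR, FAM label, HpaI cut, capillary electrophoresis. DMSO baseline, gain/loss fitting.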

[9] = molecular target: Transcription factor E2F1 (Homo sapiens) (UniProt Q01094); assay: ATG_E2F_CIS: Attagene CIS-FACTORIAL HepG2 Assay for human E2F Transcription Factor 1 (AID 2282935); conditions: HepG2 Attagene cis-reporter, E2F reporter RNA transcripts; actives raise or lower the signal
Outline: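 Total RNA from 24 h-treated, reporter-transfected HepG2 cells undergoes DNase I treatment, oligo(dT) reverse transcription, PCR and 6-FAM primer extension before capillary electrophoresis.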

[10] = ATG_AP_2_CIS: Attagene CIS-FACTORIAL HepG2 Assay for human Activator Protein 2 (AP-2) (AID 2282932); conditions: HepG2 AP-2 cis-reporter, Attagene transcription factor profiling; actives raise or lower the signal
Outline: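 Step one: transient transfection of HepG2 with reporter transcription units. Step two: 24 h chemical exposure. Step three: RNA extraction, RT-PCR, labelled fragment analysis by capillary electrophoresis; DMSO serves as baseline.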

Measured: AC50

Chain of Retinoic acid receptor alpha (Homo sapiens) (P10276 whole entry, looked up): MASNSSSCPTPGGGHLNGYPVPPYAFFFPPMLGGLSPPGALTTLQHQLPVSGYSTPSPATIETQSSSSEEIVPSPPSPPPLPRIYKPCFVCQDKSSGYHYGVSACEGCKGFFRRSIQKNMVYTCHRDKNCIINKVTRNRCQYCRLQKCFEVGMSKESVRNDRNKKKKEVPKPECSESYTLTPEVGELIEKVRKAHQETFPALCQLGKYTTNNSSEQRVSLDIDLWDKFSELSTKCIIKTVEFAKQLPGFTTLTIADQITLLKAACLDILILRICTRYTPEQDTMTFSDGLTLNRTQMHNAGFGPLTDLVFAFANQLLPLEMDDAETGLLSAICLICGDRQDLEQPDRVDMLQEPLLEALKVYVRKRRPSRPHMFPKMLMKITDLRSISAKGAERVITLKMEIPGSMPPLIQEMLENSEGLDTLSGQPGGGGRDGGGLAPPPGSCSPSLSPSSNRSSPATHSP
Chain of CCAAT/enhancer-binding protein beta (Homo sapiens) (P17676 whole entry, looked up): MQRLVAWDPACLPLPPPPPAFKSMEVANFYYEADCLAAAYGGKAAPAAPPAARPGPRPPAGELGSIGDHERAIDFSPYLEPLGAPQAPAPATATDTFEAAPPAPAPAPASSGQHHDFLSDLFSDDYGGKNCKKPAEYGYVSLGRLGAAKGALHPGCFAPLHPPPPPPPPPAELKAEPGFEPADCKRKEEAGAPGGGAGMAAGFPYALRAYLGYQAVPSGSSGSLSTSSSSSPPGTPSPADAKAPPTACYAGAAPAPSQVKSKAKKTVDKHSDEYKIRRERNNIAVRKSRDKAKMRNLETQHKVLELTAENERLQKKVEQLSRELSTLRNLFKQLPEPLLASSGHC
Chain of Aryl hydrocarbon receptor (Homo sapiens) (P35869 whole entry, looked up): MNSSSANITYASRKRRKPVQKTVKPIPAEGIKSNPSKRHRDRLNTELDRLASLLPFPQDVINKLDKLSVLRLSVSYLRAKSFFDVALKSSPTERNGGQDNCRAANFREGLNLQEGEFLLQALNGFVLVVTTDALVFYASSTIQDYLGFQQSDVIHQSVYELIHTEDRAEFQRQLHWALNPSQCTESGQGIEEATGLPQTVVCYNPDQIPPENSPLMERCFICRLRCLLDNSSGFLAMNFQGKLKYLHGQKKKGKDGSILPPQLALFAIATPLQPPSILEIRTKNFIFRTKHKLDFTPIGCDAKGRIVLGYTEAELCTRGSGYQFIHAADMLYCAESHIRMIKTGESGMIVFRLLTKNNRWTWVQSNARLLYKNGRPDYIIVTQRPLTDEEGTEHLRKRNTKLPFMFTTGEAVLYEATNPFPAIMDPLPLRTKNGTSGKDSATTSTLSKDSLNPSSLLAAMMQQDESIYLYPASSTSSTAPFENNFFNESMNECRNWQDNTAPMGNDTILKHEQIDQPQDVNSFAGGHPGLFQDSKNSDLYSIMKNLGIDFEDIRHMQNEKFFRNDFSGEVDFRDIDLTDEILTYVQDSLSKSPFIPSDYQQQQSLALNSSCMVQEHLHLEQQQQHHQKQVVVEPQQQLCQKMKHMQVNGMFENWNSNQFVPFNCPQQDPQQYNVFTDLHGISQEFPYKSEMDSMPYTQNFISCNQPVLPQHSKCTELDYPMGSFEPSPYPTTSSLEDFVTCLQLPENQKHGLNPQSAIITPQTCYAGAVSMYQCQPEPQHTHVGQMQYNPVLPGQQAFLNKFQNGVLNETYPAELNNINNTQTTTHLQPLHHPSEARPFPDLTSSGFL
Chain of Transcription factor E2F1 (Homo sapiens) (Q01094 whole entry, looked up): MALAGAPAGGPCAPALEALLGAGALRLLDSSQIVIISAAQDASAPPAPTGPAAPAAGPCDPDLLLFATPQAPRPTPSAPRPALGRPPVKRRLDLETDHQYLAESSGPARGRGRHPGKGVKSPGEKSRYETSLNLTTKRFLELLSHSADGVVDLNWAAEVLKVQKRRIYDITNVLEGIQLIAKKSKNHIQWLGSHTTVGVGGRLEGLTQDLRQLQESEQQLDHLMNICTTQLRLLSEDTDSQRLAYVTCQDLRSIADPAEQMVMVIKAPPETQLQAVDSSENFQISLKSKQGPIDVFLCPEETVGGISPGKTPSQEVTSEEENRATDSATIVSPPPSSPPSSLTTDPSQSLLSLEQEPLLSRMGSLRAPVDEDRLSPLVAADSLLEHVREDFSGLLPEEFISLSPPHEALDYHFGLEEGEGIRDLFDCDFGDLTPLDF

COc1ccc(NC(C)=O)cc1N
active: [5] 50.4 µM
not listed: [10]
inactive: all other assays above

CCOC(=O)Cc1cccc2ccccc12
active: [8] 39.5 µM
not listed: [10]
inactive: all other assays above

c1c[nH]cn1
not listed: [7]
inactive: all other assays above

C=CC(=O)OCCC(=O)O
not listed: [7]
inactive: all other assays above

CCCCCCCCCCc1ccccc1
active: [8] 84.7 µM
not listed: [10]
inactive: all other assays above

CC(=O)Oc1ccc(C(C)=O)cc1
inactive: all assays above

O=C(O)c1cc2ccccc2nc1C(=O)O
active: [5] 41.1 µM
not listed: [10]
inactive: all other assays above

CC(C)=CCC/C(C)=C\C#N
not listed: [10]
inactive: all other assays above

CC(C)C1=CC2=CC[C@@H]3[C@](C)(CCC[C@@]3(C)C(=O)O)[C@H]2CC1
active: [3] 135 µM | [4] 3.7 µM | [5] 31.6 µM | [6] 149 µM
not listed: [7]
inactive: all other assays above

C=CC(C)(CCC=C(C)C)OC(=O)C(C)C (centres undefined)
active: [3] 141 µM | [6] 146 µM
not listed: [10]
inactive: all other assays above

O=C1c2cccc(O)c2C(=O)c2c(O)cc(CO)cc21
active: [3] 11.3 µM | [6] 32.5 µM
not listed: [7]
inactive: all other assays above

C1=CCCC1
not listed: [10]
inactive: all other assays above

CN1C(=O)N(C)C(O)C1O (centres undefined)
not listed: [7]
inactive: all other assays above

C=CC(=O)OCCOC1C2CCC1C1CC=CC12 (centres undefined)
not listed: [10]
inactive: all other assays above

O=C1CCCCCCCCCCCCCCCO1
active: [3] 72.9 µM | [4] 63.2 µM | [5] 61.9 µM
not listed: [10]
inactive: all other assays above

O=C1CC2CC1C1CCCC21 (centres undefined)
inactive: all assays above

C#CC1(O)CC[C@H]2[C@@H]3CCC4=CCCC[C@@H]4[C@H]3CC[C@@]21C (some centres undefined)
active: [4] 1.24 µM | [7] 34 µM | [8] 49 µM
not listed: [10]
inactive: all other assays above

C(=CC=Nc1ccccc1)C=CNc1ccccc1
active: [5] 10.1 µM | [6] 100 µM
not listed: [10]
inactive: all other assays above

Cc1ccc2c(c1)C(=O)c1ccccc1C2=O
active: [3] 21.5 µM | [5] 9.39 µM
not listed: [7]
inactive: all other assays above

C=C[Si](C)(C)O[Si](C)(C)C=C
active: [5] 100 µM
not listed: [7]
inactive: all other assays above

CO[Si](OC)(OC)c1ccccc1
not listed: [9] | [10]
inactive: all other assays above

c1ccc(CNCc2ccccc2)cc1
not listed: [7]
inactive: all other assays above

O=c1n(CCO)c(=O)n(CCO)c(=O)n1CCO
not listed: [7]
inactive: all other assays above

ON(Cc1ccccc1)Cc1ccccc1
inactive: all assays above

CCOC(=O)CC
not listed: [9] | [10]
inactive: all other assays above

CCCCCCCC/C=C\CCCCCCCC(=O)OCCO
inactive: [3] | [5] | [7]
active: [1] 50 µM | [2] 69 µM | [4] 50 µM | [6] 50 µM | [8] 59.4 µM

Nc1ccc(-c2ccc(F)cc2)cc1
not listed: [10]
inactive: all other assays above

CC(=O)CC(N)=O
not listed: [10]
inactive: all other assays above

O=C1c2ccccc2C(=O)C1c1nc2ccccc2c(Br)c1O
active: [5] 0.388 µM | [7] 100 µM
not listed: [10]
inactive: all other assays above

CC1=Nc2ccc3ccccc3c2C1(C)C
active: [3] 66.4 µM | [6] 66 µM | [7] 65.7 µM
not listed: [10]
inactive: all other assays above

CC(C)(C)C(=O)CCc1ccc(Cl)cc1
inactive: all assays above

CC(C)c1ccc2cc(C(C)C)ccc2c1
active: [1] 62 µM | [2] 64.6 µM | [3] 45.5 µM | [5] 135 µM | [6] 55.8 µM | [8] 67 µM
inactive: [4] | [10]

O=[N+]([O-])c1ccc(CO)cc1
not listed: [9] | [10]
inactive: all other assays above

CCOC(=O)N1CCC(=C2c3ccc(Cl)cc3CCc3cccnc32)CC1
active: [3] 7.56 µM | [4] 9.1 µM
inactive: all other assays above

CCN(CC#N)c1cccc(C)c1
not listed: [7] | [9]
inactive: all other assays above

CC(C)C(=O)C(C)C
active: [1] 36.9 µM | [6] 66.5 µM
not listed: [7]
inactive: all other assays above

Oc1ccc(Cl)cc1Cc1cc(Cl)ccc1O
inactive: [2] | [3] | [5] | [9]
active: [1] 3.51 µM | [4] 7.95 µM | [6] 17.6 µM | [7] 3.46 µM | [8] 3.08 µM

Nc1ccc2cc3ccccc3cc2c1
not listed: [10]
inactive: all other assays above

CCN(CCC#N)c1ccc(N=Nc2c(Cl)cc([N+](=O)[O-])cc2Cl)cc1
active: [6] 27 µM
not listed: [7] | [9]
inactive: all other assays above

CCOC(F)(F)C(F)(F)C(F)(F)C(F)(F)F
not listed: [7]
inactive: all other assays above

O=C1CCCN1CCO
not listed: [4]
inactive: all other assays above

CCO[Si](C)(OCC)OCC
not listed: [6] | [7]
inactive: all other assays above

CCCCC(CC)CCC(CC(C)C)OS(=O)(=O)O (centres undefined)
active: [1] 142 µM | [6] 139 µM
not listed: [4]
inactive: all other assays above

O=C(O)C(c1ccc(Cl)cc1)c1ccc(Cl)cc1
not listed: [6] | [7]
inactive: all other assays above

CCOC(=O)c1ccccc1C(=C1C=C(Br)C(=O)C(Br)=C1)c1cc(Br)c(O)c(Br)c1
inactive: [9]
active: [1] 25.4 µM | [2] 18.8 µM | [3] 53.7 µM | [4] 21.5 µM | [5] 26.2 µM | [10] 49.9 µM | [7] 109 µM | [8] 21.3 µM

O=c1cc[nH]c(=S)[nH]1
not listed: [6]
inactive: all other assays above

Cc1cccc(OCCOc2cccc(C)c2)c1
not listed: [4] | [9]
inactive: all other assays above

CC(C)(C)C(=O)C=Cc1ccc(Cl)cc1
active: [2] 26.5 µM | [6] 26 µM | [10] 169 µM | [7] 12.3 µM
not listed: [4]
inactive: all other assays above

CN(C)c1ccc(N=Nc2ccccc2C(=O)O)cc1
active: [3] 137 µM | [4] 29.7 µM
not listed: [6]
inactive: all other assays above

CCCC(=O)OCc1ccccc1
not listed: [6] | [10]
inactive: all other assays above

COc1cc(NC(=O)CC(C)=O)c(OC)cc1Cl
active: [5] 40.1 µM
not listed: [6] | [9]
inactive: all other assays above

O=C(OCC1CCC2OC2C1)C1CCC2OC2C1 (centres undefined)
not listed: [7] | [10]
inactive: all other assays above

Cc1cc(C)c(C)c(O)c1
not listed: [6]
inactive: all other assays above
